Bioassay records (PubChem BioAssay)
Compounds with a hit are over-represented: about 1.4% of the library has one in this group of screens.
FAS-TE inh: inhibitors of human fatty acid synthase thioesterase domain | P49327 | recombinant FAS-TE, OMFH fluorogenic substrate, fluorescence endpoint | inhibition, % at 15 µM | 360,000 tested, 0.67% active | AID 602261;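 active = compounds whose normalised, plate-corrected inhibition of enzyme fluorescence in the single-dose primary screen is 50% or more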;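 note: 0% = DMSO with enzyme and 100% = substrate without enzyme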
NPR2 activator: GC-B (human) receptor activation | activation, % at 10 µM | P20594 | AID 1920062 | HEK293-GC-B cells, CNP EC30, cGMP TR-FRET; 0% at EC30 CNP, 100% saturating CNP | 370,000 tested, 0.11% active;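 active = activation at 10 µM reaching about 35% in either raw or pattern-adjusted values, limit read from the data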
APOBEC3G inh: inhibitors of human APOBEC3G DNA deaminase; Q9HC16; recombinant A3G, ssDNA deamination FAM/TAMRA fluorescence; 330,000 tested, 0.28% active; inhibition, % at 20 µM;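 active = inhibition of at least 40% at 20 µM, with no more than 30% in the related APOBEC3A deaminase screen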;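 note: plate controls were DMSO wells with A3G for no effect and wells lacking A3G enzyme for full effect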
GC-A act: GC-A (human) enzyme activation | P16066 | HEK293 GC-A cells, cGMP TR-FRET, EC30 ANP; 0% at EC30 ANP, 100% saturating ANP | 370,000 tested, 0.14% active | activation, % at 10 µM | AID 1671463; in the data active = activation above about 40%
APOBEC3A inh: blocks human APOBEC3A ssDNA deamination; P31941; recombinant A3A, FAM/TAMRA ssDNA deamination fluorescence; inhibition, % at 20 µM; 330,000 tested, 0.41% active;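 active = at least 40% inhibition at 20 µM here, with at most 30% in a related deaminase screen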;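 note: plate controls were A3A with DMSO for no effect and wells lacking A3A enzyme for full effect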
FAS-TE conf: confirmation of human fatty acid synthase thioesterase inhibitors | 2,300 tested, 45% active | recombinant FAS-TE, OMFH fluorogenic substrate, fluorescence | inhibition, % at 15 µM | shares compounds with FAS-TE inh;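 active = compounds inhibiting the enzyme by at least 50% at 15 µM in any one of the replicates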;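 note: 0% = enzyme with DMSO only and 100% = wells lacking enzyme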
* marks the source's active call; other numbers are inactive results; . = no result given.

SMILES	FAS-TE inh	NPR2 activator	APOBEC3G inh	GC-A act	APOBEC3A inh	FAS-TE conf
COc1cc(O)c(C(CC(=O)N2CCC(C)CC2)c2ccc3c(c2)OCO3)c(OC)c1 (stereo not drawn)	.	-22.4	.	-23.2	.	.
Cc1cc(Oc2cccnc2)ccc1NC(=O)CCc1c[nH]c2ccccc12	.	-0.4	.	-3.5	.	.
Cc1ccc(CNC(=O)C(C(=O)NCc2ccc(C)o2)c2ncc(C(F)(F)F)cc2Cl)o1	61.7*	2.1	-2.5	-1.9	2.1	6.7
COC(=O)c1cc2c(c3c4cc(OC)ccc4n(S(=O)(=O)c4cccc(C)c4)c13)C(=O)N(Cc1ccc(C(F)(F)F)cc1)C2	.	7.8	.	-0.8	.	.
CCn1cc(C(=O)NCCc2ccc(Cl)cc2)c(=O)c2cc(S(=O)(=O)N(C)C)ccc21	74.6*	4.8	-3.0	0.8	-1.7	34.5
O=C(NCCc1ccc(Cl)cc1)c1ccc2c(c1)ncn2C1CCCCC1	.	-6.3	.	-1.5	.	.
CCO[C@H]1OC(C(=O)NCc2ccccc2)=C[C@@H](C2CCCCC2)[C@@H]1CCCO	57.2*	1.7	-7.4	-3.1	-2.2	63.3*
Cc1ccc(C(=O)O)cc1NC(=S)NCCc1ccccc1	-4.7	-3.4	-1.3	3.4	-2.4	.
CCCSc1cc(NCCOC(=O)CCC)c([N+](=O)[O-])c2nonc12	50.7*	3.1	-5.9	7.2	2.1	57.5*
CN(Cc1ccco1)C(=O)CN1C(=O)C2(OCCCO2)c2ccccc21	.	-2.1	.	1.5	.	.
Cc1ccc(S(=O)(=O)Nc2ccc3c(c2)CC(=O)N([C@H](C)CO)C[C@@H](C)[C@H](CN(C)Cc2ccc(-c4ccccc4)cc2)O3)cc1	73.2*	.	-4.2	.	-0.1	23.2
C[C@@H]1ON(C)[C@H]2C[C@H]3c4cc(Br)ccc4CCN3C[C@@H]12	.	6.2	.	-0.5	.	.
C[C@]12C(=O)N(c3cccc(Cl)c3)C(=O)N1[C@@H]1c3ccccc3OC[C@@H]1[C@H]2c1ccccc1	57.9*	-1.9	-4.7	-3.0	-3.7	35.2
N#C/C(=C\c1c(N2CCC(C(N)=O)CC2)nc2ccccn2c1=O)S(=O)(=O)c1ccc(Cl)cc1	54.6*	7.7	-0.7	13.9	-5.9	29.8*
CCCCCCC(=O)NC1CCCCN(Cc2ccc(C)cc2)C1=O (stereo not drawn)	.	-0.8	.	-0.4	.	.
CCCCC(=O)Nc1ccccc1C(=O)OCC(=O)c1ccc2c(c1)OCCO2	56.5*	-0.8	-6.0	-18.5	-2.2	29.7
CCOC(=O)CCCC(=O)Nc1ncnc2c1C(c1ccccc1)c1c(ccc3ccccc13)O2 (stereo not drawn)	18.8	-15.2	-0.7	-8.7	4.6	.
CCOC(=O)[C@@H]1[C@H]2COc3ccc(Br)cc3[C@@H]2N2C(=O)N(c3ccc(C)cc3)C(=O)[C@]12C	36.5	-7.6	-7.7	0.3	-0.8	.
CCOC1=C2[C@@H](CN(S(=O)(=O)c3ccc(C)cc3)[C@H]2c2cccc3ccccc23)[C@H]2C(=O)N(C3CCCCC3)C(=O)[C@H]2C1	67.4*	1.3	.	1.1	.	12.8
FC(F)(F)c1ccccc1CN1CCCc2nc(-c3ccc(Br)cc3)ccc21	.	-0.5	.	3.7	.	.
COc1ccccc1C(=O)N/C(=C/c1cccc([N+](=O)[O-])c1)C(=O)Nc1cccc(C(=O)O)c1	0.1	1.1	-8.5	1.5	-4.6	.
Cc1ccc(S(=O)(=O)/C(C#N)=C/c2c(N3CCOCC3)nc3c(C)cccn3c2=O)cc1	55.5*	-6.0	-4.7	2.1	-1.5	6.5
CC[C@@]12C(=O)N(c3ccc(C)cc3)C(=O)N1[C@H](c1cccc(C)c1)[C@@H]1C(=O)N(Cc3ccccc3)C(=O)[C@@H]12	11.9	-3.3	-9.6	-5.9	-4.0	.
CN(C)N=C1c2cc(S(=O)(=O)N3CCOCC3)ccc2-c2ccc(S(=O)(=O)N3CCOCC3)cc21	50.2*	-4.8	-4.9	-2.9	2.4	24.8
CCOC(=O)[C@@H]1[C@H]2COc3ccc(Br)cc3[C@@H]2N2C(=O)N(c3ccc(Br)cc3)C(=O)[C@@]12C	36.8	4.5	-8.7	-4.8	-5.5	.
COCC(=O)N(C)[C@H]1C[C@H]2c3[nH]c4c(-c5ccc6c(c5)OCO6)cccc4c3CCN2C(=O)[C@H]1[C@H](C)O	.	-3.0	.	1.1	.	.
Cc1cccc(N2C(=O)CC(Sc3nc(-c4ccccc4)c4cc(Cl)ccc4n3)C2=O)c1 (stereo not drawn)	65.9*	-5.9	0.7	-4.7	-0.8	28.0
